Experimental data as given in PubChem BioAssay AID652115 (Broad Institute, 2013).
Values joined by “and” are separate entries in the source; they are usually repeats but may differ in a detail not shown here. Identical values can stand only once. Out of some 330,000 compounds screened, about 3,800 (1.2%) were called active. What follows is part of a selection rich in actives, with near analogues and random picks from the rest. A number with no mark means an inactive call. Cut-off read from the data, not from the text of the source: active = inhibition above about 15%; inconclusive = no clear call, values can overlap the other calls; inactive = below that.

Target: NAD-dependent protein deacylase sirtuin-5, mitochondrial (Homo sapiens) (UniProt Q9NXA8)
Assay: SIRT5 desuccinylase inhibitors, primary screen, biochemical, fluorescence imaging, single point, set 5 (AID 652115)
Details: Purified SirT5, succinyl-peptide AMC, trypsin-coupled fluorescence; at 15 µM; stronger effect = higher value

Sequence of NAD-dependent protein deacylase sirtuin-5, mitochondrial (Homo sapiens) (Q9NXA8 whole entry, looked up): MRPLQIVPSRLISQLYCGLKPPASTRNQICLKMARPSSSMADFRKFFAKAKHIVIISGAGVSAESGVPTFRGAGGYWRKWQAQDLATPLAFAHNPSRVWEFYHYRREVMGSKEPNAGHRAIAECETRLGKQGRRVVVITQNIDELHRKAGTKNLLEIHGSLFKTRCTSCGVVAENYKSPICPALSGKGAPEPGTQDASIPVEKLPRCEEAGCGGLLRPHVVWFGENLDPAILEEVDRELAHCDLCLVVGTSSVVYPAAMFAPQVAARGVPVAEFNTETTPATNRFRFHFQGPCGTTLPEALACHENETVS

Structure (SMILES) | inhibition
CC(C)NC(=O)Nc1ccc2c(c1)C(=O)N([C@H](C)CO)C[C@H](C)[C@@H](CN(C)Cc1ccc(C(F)(F)F)cc1)OCCCC[C@@H](C)O2 | 0.221% and 2.28%
COCOCCn1cc(CN2CCS(=O)(=O)N(Cc3ccc(-c4cccc(N(C)C)c4)cc3)C(CC(C)C)C2=O)nn1 (centres undefined) | -0.197%
C[C@H]1CCCCO[C@@H](CN(C)C(=O)c2ccccc2)[C@@H](C)CN([C@@H](C)CO)C(=O)c2cc(NS(=O)(=O)c3ccccc3)ccc2O1 | 0.494%
COc1ccc(Br)cc1/C=N/Nc1ccc(Cl)c(C(=O)O)c1 | -8.87%
O=c1ccc2c(-c3ccccc3S(=O)(=O)O)c3ccc(O)c(O)c3oc-2c1O | 15.8% (active)
Clc1ncn(CCOc2ccccc2)c1Cl | -0.177%
C[C@H]1CN([C@@H](C)CO)C(=O)c2cc(-c3cccnc3)cnc2O[C@@H]1CN(C)C(=O)C1CC1 | -5.02%
C[C@@H]1CN([C@@H](C)CO)S(=O)(=O)c2ccc(-c3ccc(F)cc3)cc2O[C@@H]1CN(C)CC1CC1 | -1.76%
CCOC1=C2[C@@H](CN(S(=O)(=O)c3ccc(C)cc3)[C@H]2c2ccccc2F)[C@H]2C(=O)N(Cc3ccccc3)C(=O)[C@H]2C1 | 10.7%
COc1cccc(-c2cnc3c(c2)C(=O)N([C@@H](C)CO)C[C@H](C)[C@H](CN(C)C(C)=O)O3)c1 | 2.24%
CCCCNC(=O)C[C@@H]1C[C@@]2(C(=O)OC)CC(C)(C)CC=C2N(Cc2ccco2)C1=O | 21.7% (active)
CCc1cccc(NC(=O)O[C@H]2[C@H](OC(=O)Nc3ccccc3-c3ccccc3)[C@H](OC(=O)Nc3ccccc3-c3ccccc3)[C@@H](OC)O[C@@H]2CO)c1 | 17.1% (active)
Cc1ccc(S(=O)(=O)N(C)C[C@@H]2Oc3ccc(N(C)C)cc3C(=O)N([C@@H](C)CO)C[C@H]2C)cc1 | -7.63%
COCCCNC(=S)NNC(=O)C(O)(c1ccccc1)c1ccccc1 | -5.23%
O=C(COC(=O)c1ccccc1)c1ccc2c(c1)OCCO2 | 0.878%
O=C1CCC(C(=O)N2CCC(O)(c3ccccc3)CC2)CN1CCc1ccccc1 (centres undefined) | 15.1% (active)
CC(C)NC(=O)Nc1ccc2c(c1)C(=O)N([C@@H](C)CO)C[C@H](C)[C@H](CN(C)S(=O)(=O)c1ccc(Cl)cc1)OCCCC[C@H](C)O2 | 4.57%
O=[N+]([O-])c1ccc(N2CCOCC2)cc1 | -2.77%
COCCNc1nc(NCc2ccc(NC(C)=O)cc2)c2sccc2n1 | 16.4% (active)
